# Values without a mark were called inactive. The rule behind the calls is not given here.
# Biological target: Pantothenate synthetase (Mycobacterium tuberculosis (strain ATCC 25618 / H37Rv)) (UniProt P9WIL5)
# Experiment: Coupled enzyme confirmation of inhibitors against recombinant Mtb PanC (AID 375);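 note: 0% = full reaction with vehicle and 100% = no enzyme background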
# Conditions: coupled enzyme assay; at 10 µM, hits give high values
# Pantothenate synthetase (Mycobacterium tuberculosis (strain ATCC 25618 / H37Rv)), sequence (P9WIL5 whole entry, looked up): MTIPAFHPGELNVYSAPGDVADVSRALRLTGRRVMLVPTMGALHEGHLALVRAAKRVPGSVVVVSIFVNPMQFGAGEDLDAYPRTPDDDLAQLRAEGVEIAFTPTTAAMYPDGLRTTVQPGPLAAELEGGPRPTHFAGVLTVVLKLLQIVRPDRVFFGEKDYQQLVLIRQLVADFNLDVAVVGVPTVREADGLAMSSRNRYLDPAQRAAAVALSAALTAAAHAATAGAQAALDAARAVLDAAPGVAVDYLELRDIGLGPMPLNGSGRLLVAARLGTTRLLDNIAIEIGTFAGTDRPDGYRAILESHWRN
row,Structure (SMILES),inhibition
1,C=CCn1c(=O)[nH]c2cc(C(=O)N3CCN(c4cc(C)ccc4C)CC3)ccc2c1=O,4%
2,FC(F)Sc1nnc(-c2cccs2)n1-c1ccccc1,0%
3,CCNS(=O)(=O)c1ccc(S(=O)(=O)N(Cc2ccccn2)C2CCCCC2)cc1,1%
4,Cc1ccc(O)c(-c2cc3ccccc3[nH]2)c1,0%
5,COc1cc2cc(C(c3nnnn3C3CCCC3)N3CCCCCC3)c(=O)[nH]c2cc1OC (stereo not drawn),5%
6,Nc1cccc(C(=O)O)c1,0%
7,Cc1ccc(-c2nnc(N(C)C(=O)c3ccccn3)s2)cn1,0%
8,O=C1CC(c2ccc(Cl)cc2)n2nc(N3C(=O)c4ccccc4C3=O)nc2N1 (stereo not drawn),5%
9,CCOC(=O)Cc1c(C)c2c(O)cc(O)cc2oc1=O,8%
10,CN1CCCN(C(=O)c2cc(=O)[nH]c3ccccc23)c2nc3ccccc3nc21,0%
11,O=S(=O)(NCc1ccco1)c1cccc2cccnc12,1%
12,O=C(NCCc1ccccc1)c1cc(-c2ccco2)on1,5%
13,CC(C)(C)NC(=O)CN(Cc1cccs1)C(=O)c1csnn1,0%
14,Cc1nnc(NCCc2ccccc2)n(N)c1=O,5%
15,C/C(NC1CCCC1)=C(/C#N)C(N)=O,9%
16,CCOC(=O)c1c(NC(=O)c2ccn(CC)n2)sc2c1CCCC2,3%
17,NCCCCCc1nnc(SC/C=C/c2ccccc2)o1,0%
18,Cc1onc(-c2ccccc2Cl)c1C(=O)NCCn1c(C)cc2ccccc21,8%

# — PubChem BioAssay
